Source: PubChem BioAssay
BAP1 inh – inhibitors of human BAP1 deubiquitinase; AID 436; recombinant BAP1, Ub-AMC hydrolysis fluorescence kinetic; active compounds read low; actives 0.48% (n = 72,000); calls only at 20 µM;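 active means activity remaining at or below 50% of control, provided the compound also passes the data quality filters; inactive means the rest, including low values that fail the filters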;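 further: 100% = DMSO wells rate and 0% = substrate alone blank rate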
M1 agonist – M1 muscarinic receptor agonism. CHO-M1 cells, Fluo-4 calcium fluorescence, agonist mode; active compounds read high. B-score at 10 µM. actives 3% (n = 64,000). AID 626;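 active means fluorescence rise, raw or as B-score row- and column-corrected plate score, outside the 99.7% band of its plate's samples, either direction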
Autofluor 339 – intrinsic fluorescence of library compounds, ex339/em460 – biochemical, MLSMR library, data from DPM-DC assay, artefact control, profiling panel. compound autofluorescence, ex339/em460 nm, NADH buffer; active compounds read high; 1 = no-compound wells, NADH background. fluorescence fold increase at 10 µM. actives 5.5% (n = 65,000). AID 709;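 active means at 10 µM, mean starting fluorescence two-fold or more over control wells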;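 further: signal is the first read of a kinetic run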
WNV protease inh – inhibitors of West Nile virus NS2B-NS3 protease | WNV NS2B-NS3 protease, fluorogenic substrate Ex360/Em465; active compounds read low | actives 0.18% (n = 65,000) | P06935 | z-score (no concentration beside the values); in the data active means z-score below about -3
M1 antag – M1 muscarinic receptor (rat) antagonism | B-score at 10 µM | P08482 | CHO-M1 cells, Fluo-4 calcium, ACh EC80 antagonist mode; active compounds read low | AID 628 | actives 3.4% (n = 64,000);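 active means calcium fluorescence response, raw or row-and-column corrected B-score, differing from the plate sample mean either way at a set confidence level, mostly lower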
A340 absorber – compounds absorbing at 340 nm. AID 708. compound absorbance at 340 nm, fold over control. 65,000 tested, under 10 active. fold change at 10 µM;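 active means at 10 µM dose, initial 340 nm absorbance at least 2 fold that of control wells; inactive means change under 2 fold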;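 further: initial absorbance extrapolated from kinetic A340 decline of NADH oxidation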
M1 agonist conf – confirmation of rat M1 muscarinic receptor agonists; shares compounds with M1 agonist; actives 19% (n = 1,700); CHO-M1 cells, Fluo-4 calcium fluorescence, agonist mode; actives lie on both sides; fluorescence change (max-min) at 10 µM; AID 1488;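 active means fluorescence change differs from the solvent-only DMSO control mean at a set confidence level in both duplicate runs; inconclusive means differs from solvent-only control mean in just one of two runs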;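 further: an EC20 dose of acetylcholine follows compound addition during the same imaging run; raw fluorescence intensity difference in instrument units with no normalization to controls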
M4 agonist ctr – counter-screen for M1 agonists: activity at rat M4 receptor | shares compounds with M1 agonist | CHO M4/Gqi5 cells, Fluo-4 calcium fluorescence, agonist mode; actives lie on both sides | fluorescence change (max-min) at 10 µM | actives 9% (n = 1,700) | AID 1741;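 active means fluorescence change differing from the plate's solvent-only control wells at 99.7% confidence in both duplicates, whether higher or lower; inconclusive means differs from solvent controls in only one of two duplicates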
Target sequence (P08485 whole entry, looked up): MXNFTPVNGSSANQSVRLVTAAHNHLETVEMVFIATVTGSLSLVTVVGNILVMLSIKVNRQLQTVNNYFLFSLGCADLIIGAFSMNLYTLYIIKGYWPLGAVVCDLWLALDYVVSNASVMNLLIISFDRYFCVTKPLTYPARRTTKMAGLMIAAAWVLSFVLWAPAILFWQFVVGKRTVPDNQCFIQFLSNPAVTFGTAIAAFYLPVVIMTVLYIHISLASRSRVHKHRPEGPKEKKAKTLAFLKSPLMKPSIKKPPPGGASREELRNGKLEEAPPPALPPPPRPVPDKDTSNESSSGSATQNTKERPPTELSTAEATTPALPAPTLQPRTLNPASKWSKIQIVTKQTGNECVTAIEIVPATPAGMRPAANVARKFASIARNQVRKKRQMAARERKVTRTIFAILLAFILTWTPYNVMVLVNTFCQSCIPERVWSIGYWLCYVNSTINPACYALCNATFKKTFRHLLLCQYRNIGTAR
Active calls of the source: *; i = inactive; ? = inconclusive; nt = no result given. A selection: hits, their analogues and other compounds. The true share with any hit is near 9.7%.

SMILES	BAP1 inh	M1 agonist	Autofluor 339	WNV protease inh	M1 antag	A340 absorber	M1 agonist conf	M4 agonist ctr
N#Cc1c(N)sc(=S)c2c1CCCCC2	i	13*	1.1	-0.74	-0.93	1	2.2	-10
O=C(CSc1nnc(-c2ccc(Cl)s2)o1)N1CCCc2ccccc21	i	nt	1.2	-0.96	nt	1	nt	nt
C=CCN=C1SCC(=O)N1S(=O)(=O)c1ccc(C)cc1	i	3.5*	1	0.15	-0.2	0.99	-15	-45
CC(C)(C)c1csc(NC(=O)c2cccs2)n1	i	-0.62	1.2	-0.03	0.02	1.1	nt	nt
Cc1ccc(-c2nn[nH]n2)o1	i	4.3*	1.1	0.1	0.095	0.99	-15	?
CNc1ccccc1-n1ccc(-c2ccccc2)n1	i	3.6*	1.1	-0.76	0.34	1.1	-7.4	-22
CCOn1c(=O)c(-c2cc3ccccc3o2)[n+]([O-])c2ccccc21	i	23*	1.2	-0.63	-0.14	1.1	23	-13
CCN1C(=O)NC(c2ccccc2[N+](=O)[O-])C(C(=O)OC2CCCCC2)=C1C (stereo not given)	i	nt	nt	nt	nt	nt	nt	nt
CSc1nc2ccc(S(=O)(=O)Nc3c(C)n(C)n(-c4ccccc4)c3=O)cc2s1	i	6.1*	1.1	0.04	-2.8*	1	?	-87
Cc1ccc(C)c(N2CCN(C(=O)c3cc4ccccn4n3)CC2)c1	i	31*	1	0.4	-0.77	0.98	55	10
O=C(Nc1cc(NC(=O)C2CCCCC2)cc(-c2nc3ccccc3o2)c1)C1CCCCC1	i	nt	nt	nt	nt	nt	nt	nt
CCCCNC(=O)c1ccc2nc(-c3ccco3)c(-c3ccco3)nc2c1	i	10*	1.9	-1.4	-0.57	1.1	9.4	?
Cc1ccc(O)c(C(=O)c2cc(C#N)c(=O)n(CC3CCCO3)c2)c1 (stereo not given)	i	0.6	1	0.05	0.11	1	nt	nt
CCCCCCn1cnc2c(c1=O)c1nc3ccccc3nc1n2/N=C/c1ccco1	i	-0.61	1.8	-0.42	-0.83	1.1	nt	nt
O=C(c1ccccc1)N1CCCOC1c1ccccc1 (stereo not given)	i	0.17	1.1	0.56	0.32	1	nt	nt
CCc1ccc(CNCc2cccnc2)cc1	i	18*	0.99	-0.03	0.028	0.99	-14	?
CC1=C(C(=O)OC2CCC(C)CC2)C(c2ccc([N+](=O)[O-])cc2)NC(=O)N1 (stereo not given)	i	nt	nt	nt	nt	nt	nt	nt
COc1ccc(-c2nc3ccccc3c(=O)n2CCCN2CCOCC2)cc1	i	-0.37	1.1	0.11	0.02	1	nt	nt
CN1C=CC(=C2C(=O)c3ccccc3C2=O)C=C1	i	33*	1.1	-1.1	2.6*	1.1	-30	?
OCC12COC(c3ccccc3)N1C(c1ccccc1)OC2 (stereo not given)	i	8.3*	1.1	1.8	0.8	1	-16	?
COc1cc(NC(=O)c2ccco2)c(OC)cc1NC(=O)c1cc(OC)c(OC)c(OC)c1	i	11*	1.1	-0.54	-0.068	1.1	-32*	-63
CC(=O)N1CCN(c2ccc(Nc3ncnc4c3oc3ccccc34)cc2)CC1	i	8.9*	1	-1.8	-0.59	1.1	-5.9	?
O=C(OCCN1C(=O)c2ccccc2C1=O)c1cc(S(=O)(=O)N2CCOCC2)ccc1Cl	i	3.7*	1	1.5	0.26	1	-15	-25
COc1ccc(NC(=O)COc2ccccc2C#N)c(S(=O)(=O)N2CCCCC2)c1	i	4.4*	1	-0.65	-1.6	1	-16	-26
